Test results as given in PubChem BioAssay (Tox21).
Inconclusive results are not listed. The source made the active and inactive calls. Calls come from the whole dose curve; as a rule, active = well fitted cell-killing curve with a large enough effect in the repeat runs; inconclusive = weak or mixed curves, or effect the other way; inactive = flat fitted curve, though single readings scatter.

Test: qHTS RealTime-Glo MT Cell Viability Assay in HEK293 cells - 32 hour (AID 1224868); note: nearly all actives have a fitted effect of over 50% in size; for activity change, negative = cytotoxic: top concentration of the series differs between compounds
Conditions: RealTime-Glo luminescence; series mostly up to 76.8 µM; activity change, negative = cytotoxic: at the top concentration
Source text: National Center for Advancing Translational Sciences [NCATS]
NIH Chemical Genomics Center [NCGC]
U.S. Environmental Protection Agency [EPA]
National Institutes of Environmental Health Sciences [NIEHS]
National Toxicology Program [NTP]
U.S. Food and Drug Administration [FDA]
Measure of cell viability is critical in the cell-base assay. Analysis of cell viability is necessary for the characterization of cell responses to cytotoxic drugs and environmental stress. A RealTime-Glo MT Cell Viability Assay to monitor cell viability in real time of continues cell culture during 40 hours of compound treatment was used to screen Tox21 10K library compounds in Hek293 cells. The RealTime-Glo MT Cell Viability Assay is a nonlytic, homogeneous, bioluminescent method to measure cell viability in real time using a simple, plate-based method. The assay involves adding NanoLuc luciferase and a cell-permeant prosubstrate to cells in culture. Viable cells reduce the proprietary prosubstrate to generate a substrate for NanoLuc luciferase. This substrate diffuses from cells into the surrounding culture medium, where it is rapidly used by the NanoLuc Enzyme to produce a luminescent signal. The signal correlates with the number of viable cells, making the assay well suited for cytotoxicity studies.
Tox21 Assay Protocol Summary:
The mixture of Hek293 cell suspension and reagents were dispensed at 600cells/6 ul/well in 1536-well tissue culture treated black solid bottom plates using a Multidrop dispenser. After the assay plates were incubated at a 37 C/5% CO2 incubator for 5 hours, 23 nL of compounds dissolved in DMSO, positive and negative controls was transferred to the assay plate by a pintool work station. The plates were incubated at 37 C for 40 hours. The luminescence intensity were measured at 0h, 8h, 16h, 24h, 32h and 40h time points using ViewLux plate reader during compound treatment.
% is set by controls: 0 for no effect and ±100 for the full control effect; potency is the fitted concentration of half-maximal effect.

SMILES | activity change, negative = cytotoxic | Potency
O=C(O)Cn1c(C(=O)Nc2nc(-c3ccccc3Cl)cs2)cc2ccccc21 | 0.144% [at 35.3 µM] (inactive) | 
CC(C)(C)c1ccc(OCC2CO2)cc1 (stereo not given) | -10.7% (inactive) | 
O=[N+]([O-])c1cc[n+]([O-])cc1 | -13.5% (inactive) | 
c1ccc(OCc2ccc(CCCN3CCOCC3)cc2)cc1 |  | 19 µM (active)
CCCCC(CC)(CO)CO | -4.43% (inactive) | 
C=CC(C)(CCC=C(C)C)OC(=O)c1ccccc1 (stereo not given) | -14.3% (inactive) | 
CCCC[C@H]1CN(CC2CCOCC2)C(=O)OC12CCN(C1(C)CCN(C(=O)c3c(C)ncnc3C)CC1)CC2 | 1.63% (inactive) | 
CCOC(=O)C1=NN(c2ccccc2)C(=O)C1 | 1.51% (inactive) | 
O=C(O)[C@@H]1[C@H]2C[C@H]3c4[nH]c5ccccc5c4CCN3C[C@@H]2CC[C@@H]1O | 1.73% [at 35.3 µM] (inactive) | 
CCCCOC(=O)c1ccccc1C(=O)OCC(CC)CCCC (stereo not given) | -12.5% (inactive) | 
C1=Cc2ccccc2C1 | 2.8% (inactive) | 
CC(=O)/C=C/C1C(C)=CCCC1(C)C (stereo not given) | -3.5% (inactive) | 
COCCOCCOCCOCCOC | 1.73% (inactive) | 
CCCCCCCCN(C)C | 10.1% (inactive) | 
NC(=S)N/N=C/c1cccnc1 | 7.2% [at 35.3 µM] (inactive) | 
CC(C)CC=O | 8.5% (inactive) | 
NCc1ccccc1 | 0.313% (inactive) | 
CCCCCCCCCC(=O)OCC | -9.95% (inactive) | 
C=CCCCCCC | 9.25% (inactive) | 
CCCCCCCCC(CO)CCCCCC (stereo not given) | -0.0677% (inactive) | 

SMILES | activity change, negative = cytotoxic | Potency
NC(N)=N/N=C/c1c(Cl)cccc1Cl | -22.3% [at 35.3 µM] (inactive) | 
O=C(/C=C/c1ccc(O)c(O)c1)O[C@@H]1C[C@](O)(C(=O)O)C[C@@H](O)[C@H]1O | -3.98% (inactive) | 
COc1cc(C(C)(C)C)c(O)c(C(C)(C)C)c1 | -0.926% (inactive) | 
O=C(O)Cc1sc(-c2ccccc2)nc1-c1ccc(Cl)cc1 | 2.76% [at 35.3 µM] (inactive) | 
CC[C@H](C)[C@H](N)C(=O)O | 0.976% [at 35.3 µM] (inactive) | 
CC(C)(C)C1CCCCC1O (stereo not given) | -3.07% (inactive) | 
N#CCCNCCC#N | 4.86% (inactive) | 
CN1CCN(C2=Nc3ccccc3Sc3ccc(Cl)cc32)CC1 | -6.25% [at 35.3 µM] (inactive) | 
CCOc1cc(OCC)c(C(=O)CCC(=O)O)cc1OCC | 7.15% [at 35.3 µM] (inactive) | 
Cc1cc(NC(=O)C(=O)O)cc(C)c1Oc1ccc(O)c2c1CCC2 | -7.96% (inactive) | 
O=c1c2ccccc2nnn1CCl | 9.89% (inactive) | 
Oc1ccc(Sc2ccc(O)cc2)cc1 |  | 20.5 µM (active)
O=C(CC(=O)c1ccccc1)c1ccccc1 | -8.31% (inactive) | 
Nc1ccc(C(=O)N2CC3CC(CN(Cc4ccccc4)C3)C2)cc1 | -9.92% [at 35.3 µM] (inactive) | 
FC(F)(F)C(F)(F)C(F)(F)C(F)(F)C(F)(F)C(F)(F)CCI | 0.0577% [at 35.3 µM] (inactive) | 
COC(=O)CSc1cc(N=c2sc(=O)n3n2CCCC3)c(F)cc1Cl | 4.23% (inactive) | 
CC(C)(C)c1cc(O)c(C(C)(C)C)cc1O |  | 24.5 µM (active)
O=C=NC1CCC(CC2CCC(N=C=O)CC2)CC1 (stereo not given) | -28.8% (inactive) | 
CC(O)C1CCCCC1 (stereo not given) | 1.82% (inactive) | 
CCOc1ccc2[nH]cc(C(=O)NCc3ccccc3)c(=O)c2n1 | -19.4% (inactive) | 
